# From PubChem
# Sampled rows, rich in hits. Any-hit rate of the full collection: about 4.7%.
# GDH-TPI counter-1: counter-screen for M. tuberculosis FBA inhibitors: GDH-TPI coupled enzymes; GDH-TPI coupled enzyme counterscreen, NADH absorbance; inhibition, % at 4.8 µM; actives 1.2% (n = 360,000); AID 588335
# CCHF vOTU inh: blocks the CCHF virus ovarian tumor domain protease; actives 0.55% (n = 370,000); inhibition, % at 11.5 µM; CCHFV vOTU protease, Pep-AMC fluorescence
# DUSP3 inh: blocks human VHR1 dual specificity phosphatase. P51452. recombinant VHR phosphatase, pNPP absorbance. inhibition, % at 13.3 µM. actives 0.52% (n = 290,000). AID 1654; in the data active = inhibition above about 50%
# Target sequence (P51452 whole entry, looked up): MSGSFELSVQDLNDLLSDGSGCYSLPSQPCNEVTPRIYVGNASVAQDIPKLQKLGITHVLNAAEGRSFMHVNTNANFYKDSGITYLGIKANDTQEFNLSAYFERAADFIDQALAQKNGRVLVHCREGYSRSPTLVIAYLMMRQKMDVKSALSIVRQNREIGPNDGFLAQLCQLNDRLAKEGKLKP
# 3CLpro inhibitor: SARS-CoV 3CLpro protease inhibition. AID 1706. inhibition, % at 6 µM. P0C6X7. actives 0.14% (n = 290,000). recombinant SARS-CoV 3CLpro, quenched FRET peptide cleavage; in the data active = inhibition above about 12%
# RecA intein inh: blocks M. tuberculosis RecA intein splicing; P9WHJ3; cell-free RecA intein splicing, fluorescence; inhibition, % (no concentration beside the values); actives 0.75% (n = 290,000); in the data active = inhibition above about 30%
# FBA Mtb inh: inhibitors of M. tuberculosis fructose-bisphosphate aldolase | P9WQA3 | purified M. tuberculosis FBA, fluorescence read-out | inhibition, % at 1 µM | actives 2.3% (n = 360,000); in the data active = inhibition above about 27%
# Target sequence (P9WQA3 whole entry, looked up): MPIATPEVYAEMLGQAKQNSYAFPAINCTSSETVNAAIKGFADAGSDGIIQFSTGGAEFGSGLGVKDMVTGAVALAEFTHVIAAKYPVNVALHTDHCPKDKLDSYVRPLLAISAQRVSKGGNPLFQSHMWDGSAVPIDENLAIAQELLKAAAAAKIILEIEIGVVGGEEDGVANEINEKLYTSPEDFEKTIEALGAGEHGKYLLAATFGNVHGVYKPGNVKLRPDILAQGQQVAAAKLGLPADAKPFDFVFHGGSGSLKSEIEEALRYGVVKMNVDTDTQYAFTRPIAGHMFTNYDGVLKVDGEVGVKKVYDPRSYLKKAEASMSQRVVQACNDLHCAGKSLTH
# Mtb FBA confirm: confirmation of M. tuberculosis fructose-bisphosphate aldolase inhibitors | shares compounds with FBA Mtb inh | purified M. tuberculosis FBA, fluorescence read-out | inhibition, % at 1 µM | actives 78% (n = 5,600) | AID 651616; in the data active = inhibition above about 27%
# GDH-TPI counter-2: counter-screen for M. tuberculosis FBA inhibitors: GDH-TPI coupled enzyme inhibition; inhibition, % at 1 µM; AID 652141; actives 81% (n = 5,600); GDH-TPI coupled enzyme counterscreen, fluorescence; shares compounds with FBA Mtb inh; in the data active = inhibition above about 10%
# GDH-TPI DR: inhibits GDH-TPI coupling enzymes in dose response | shares compounds with FBA Mtb inh | GDH-TPI coupled enzyme assay, fluorescence, artifact counterscreen | IC50, µM | actives 79% (n = 170) | AID 652145; call rule not given here
# Hits are given with their value; i = inactive; nt = no result shown; + = active, no number. Rule as the data show it, unless noted: active = inhibition above about 30%; inactive = the rest.
SMILES,GDH-TPI counter-1,CCHF vOTU inh,DUSP3 inh,3CLpro inhibitor,RecA intein inh,FBA Mtb inh,Mtb FBA confirm,GDH-TPI counter-2,others
N#C/C(=N\Nc1ccc(F)cc1)C(=N)N1CCCCCC1,i,i,i,i,i,i,nt,nt,
CNc1cncc(-c2ccc(F)cc2F)n1,i,i,nt,nt,nt,112,104,68,
COCCC(=O)N1CCC(Oc2ccc(C(=O)N3CCCCCC3)cc2)CC1,i,i,i,i,i,i,nt,nt,
CCN(CC)CCNC(=O)c1cc2c(=O)n(C)c3ccccc3c2s1,i,i,i,i,i,70.8,129.1,86.9,
COc1ccc2c(C)c(CC(=O)N3C[C@H]4C[C@@H](C3)c3cccc(=O)n3C4)c(=O)oc2c1OC,i,i,i,i,i,29.9,i,i,
CCOC(=O)c1c(C)nc2ncccn12,i,i,i,i,i,75,37,38,
OC[C@@H]1[C@@H](c2ccc(F)cc2)C(c2cccc(Cl)c2)=NN1c1ccccc1,i,i,nt,nt,nt,42.5,40.8,36.1,
CCC(=O)c1ccc(OC)c(OC)c1OCc1ccccc1,i,i,nt,nt,nt,i,nt,nt,
Cn1c(=O)c2cc(NC(=O)NCc3ccc(Cl)cc3Cl)ccc2n1Cc1ccccc1,i,i,nt,nt,nt,48,152,117,
CC(=O)OCC1OC(Sc2cccc3cccnc23)C(OC(C)=O)C(OC(C)=O)C1OC(C)=O (stereo unspecified),i,i,i,i,i,35.9,+,158.9,
CCOC(=O)CCn1c2nc(C)cc(C)c2c(=O)n1-c1ccccc1,i,i,i,i,i,28.2,48.9,40.7,
O=C(CSc1nc2ccccc2o1)NN=C/C=C/c1ccccc1,nt,i,nt,nt,nt,nt,nt,nt,
CCOC(=O)N1CCN(C(=O)c2cnn3c(C)c(Cc4ccc(C)cc4)c(C)nc23)CC1,i,nt,i,i,i,34,115,92,
CC1(c2nnnn2-c2ccc(F)cc2)CCCC(=O)N1CCc1c[nH]c2ccccc12 (stereo unspecified),nt,i,nt,nt,nt,nt,nt,nt,
Cc1nn(C)c(C)c1NC(=O)CCl,i,i,i,i,i,i,nt,nt,
Cc1cc(OCC(=O)NCCc2ccc(S(N)(=O)=O)cc2)c2c(C)c(C)c(=O)oc2c1,i,i,i,i,i,64.8,i,i,GDH-TPI DR=1.96
Cc1ccc(CCN2CC(C(=O)NC3CCC(C)CC3)CC2=O)cc1 (stereo unspecified),i,i,nt,nt,nt,i,nt,nt,
COc1ccccc1Cc1c(-c2ccc(C#N)cc2)nc2c3ccccc3ccn12,nt,i,nt,nt,nt,i,nt,nt,
CCOC(=O)N1CCN(C(=O)c2cc(C)c3c(C)nn(-c4ccccc4)c3n2)CC1,i,i,i,i,i,66,i,i,
CCOC(=O)Cc1csc(/N=C/c2c(O)n(-c3ccccc3C(F)(F)F)c(=O)c3ccccc23)n1,i,i,i,i,i,104.8,85.8,58.4,
C/C(=N\NC(=O)c1ccc(NS(=O)(=O)c2cccs2)cc1)c1ccccc1,i,i,i,i,i,i,nt,nt,
CCOc1ccccc1C(=O)Oc1ccc2ccc(=O)oc2c1,i,i,i,i,i,66.2,83.3,81.1,
CCC(Oc1ccc(C)c(C)c1)C(=O)N1CCCN(C)CC1 (stereo unspecified),i,i,i,i,i,i,nt,nt,
O=C(Cc1c[nH]c2ccccc12)Nc1ccc(Nc2cccnc2)c(-c2ccc(OC(F)(F)F)cc2)c1,nt,i,nt,nt,nt,nt,nt,nt,
OCCN1CCN(C(=S)c2ccc(Cl)cc2)CC1,i,i,i,i,i,i,nt,nt,
SMILES,GDH-TPI counter-1,CCHF vOTU inh,DUSP3 inh,3CLpro inhibitor,RecA intein inh,FBA Mtb inh,Mtb FBA confirm,GDH-TPI counter-2,others
Cn1c2ccccc2c2c(C(=O)NCC3CCCO3)cn(C3CCCC3)c(=O)c21 (stereo unspecified),i,nt,i,i,i,i,nt,nt,
Cc1c(OCC(=O)NCCCN2CCCC2=O)ccc2c3c(c(=O)oc12)CCC3,i,i,i,i,i,i,nt,nt,
CC(Oc1cccc(Cl)c1)c1ccnc2nc(/N=C/N(C)C)nn12 (stereo unspecified),i,i,i,i,i,i,nt,nt,
COc1ccc(CCNS(=O)(=O)c2c(C)[nH]c(C)c2C(=O)N2CCCCC2)cc1OC,i,i,i,i,i,i,nt,nt,
Cc1ccc(F)c(NC(=S)Nc2cccc3ccccc23)c1,i,i,i,i,i,46,55,50,
COC(=O)C1=C(C)N(C)C(=NCc2cccc(C(F)(F)F)c2)NC1c1ccc(C(F)(F)F)cc1 (stereo unspecified),nt,i,nt,nt,nt,nt,nt,nt,
O=Cc1ccc(-c2nc3ccccc3s2)o1,i,i,i,i,i,32.5,30.6,30.5,
COCCn1c(=N)c(S(=O)(=O)c2ccc(Br)cc2)cc2c(=O)n3ccccc3nc21,i,i,i,i,i,i,nt,nt,
O=C(/C=C\N1CCOCC1)c1ccc(Br)cc1,i,i,i,i,i,i,nt,nt,
COc1cc2nc(CCc3ccccc3)oc(=O)c2cc1OC,i,i,i,i,i,i,nt,nt,
CC(=O)c1ccccc1C(=O)N1CCCC(CCC(=O)N2CCN(c3ccccn3)CC2)C1 (stereo unspecified),i,i,i,i,nt,i,nt,nt,
COc1ccc(OC)c(/C=N/NC(=O)CCc2c(C)n[nH]c2C)c1,i,i,i,i,i,78,95,89,
CCCCN1CCS(=O)(=O)N(Cc2cn(Cc3ccc(C)cc3)nn2)C(C(=O)OC)C1 (stereo unspecified),nt,i,nt,nt,nt,nt,nt,nt,
Cc1cccc(NC(=O)c2cnc3scc(C)n3c2=O)c1,i,i,i,i,i,i,nt,nt,
COc1ccc2oc(C(=O)OCC(=O)Nc3ccccc3)c(C)c2c1,i,i,i,i,i,32.6,+,167.8,
O=c1c(-c2ccc(Br)cc2)coc2c(CN3CCCCC3)c(O)ccc12,i,i,i,i,i,31,i,i,
CN(Cc1cnccn1)C(=O)CC1C(=O)NCCN1Cc1cccc(Oc2ccccc2)c1 (stereo unspecified),i,i,i,i,i,28.4,85.5,77.1,
Cc1cc(F)ccc1NCC(=O)Nc1ccccc1Br,i,i,i,i,i,50,47,39,
COc1cccc(/C=C/C(=O)OCC(=O)Nc2cccc(S(=O)(=O)NC3=NCCCCC3)c2)c1,i,i,nt,nt,nt,35.5,i,i,
CCNS(=O)(=O)c1ccc(CCC(=O)NC2CCCC2)cc1,i,i,i,i,i,i,nt,nt,
Cc1cc(NC(=O)c2cc(-c3cccs3)nc3ccccc23)no1,i,i,i,i,i,71,i,i,
COc1ccc(NC(=S)Nc2cccc3ccccc23)cc1OC,i,i,i,i,i,42,35,33,
NC(=S)N/N=C/c1ccc2cccc(OCc3ccccc3)c2n1,i,i,i,i,i,40,47,37,
C[C@@H]1CN([C@H](C)CO)C(=O)CCCn2nncc2CO[C@@H]1CN(C)C(=O)Nc1cccc2ccccc12,i,i,nt,nt,nt,i,nt,nt,
O=C(O)c1cc(S(=O)(=O)Nc2ccccc2C(=O)O)ccc1O,i,i,i,i,i,29,i,i,GDH-TPI DR=i
Nc1ccccc1C(=O)Nc1nccs1,i,i,i,i,nt,55,128,84,
